Bioassay records: PubChem, National Center for Advancing Translational Sciences (NCATS)
GRP78 ERSR act = inducers of ER stress response in human glioma cells. U87-MG GRP78 promoter luciferase reporter, 16 h. 420,000 tested, 0.02% active. Potency, µM, for inactives: top-dose activation, hits mostly activators; further: series mostly up to about 76 µM; % of control where 0% means no effect; nearly all actives have a fitted effect of over 35% in size
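Stably transfected U87-MG glioma cells carrying a GRP78-based luciferase sensor; 16 h compound incubation. Luminescence end-point read 10 min after Bright-Glo addition at room temperature.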
GLS inh = glutaminase GLS (human) inhibition. AID 624170. 410,000 tested, 0.21% active. GLS enzymatic activity, qHTS titration. Potency, µM (series often up to 45.5 µM), inactives show top-dose activity change, negative = inhibition, most hits filed as inhibitors. O94925; further: on the % scale 0 is the no-effect control and ±100 the full control effect
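Read-out is an Amplex red fluorescence increase coupled through glutamate oxidase and HRP, measured before and after 30 min room-temperature incubation. hKGA is in 45 mM KH2PO4 (pH 8.2) with 0.02% Tween-20; glutamine added as 1mM solution.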
PTHR1 ag = PTHR1 (human) receptor agonism | HEK293 GP2 PTHR1 cells, GloSensor cAMP luminescence, 1 h | 410,000 tested, 0.075% active | Q03431 | Potency, µM (series often up to 115 µM), without a hit: at the top dose activation, actives largely listed as activators | AID 743266; further: nearly all actives have a fitted effect of over 55% in size
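HEK-293-derived GP2 cells expressing PTHR1 and a GloSensor cAMP reporter, 3,000/well, plated overnight, given luciferin plus IBMX (each 0.5 mM as added) for 1 h at 37 °C, then compound for 1 h at 37 °C. Luminescence was read after 15 min at room temperature.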
GLP-1R inv ag = inverse agonists of human GLP-1 receptor; P43220; HEK293 GLP-1R CRE-luciferase, luminescence, 24 h; GLP-1R form is constitutively active; Potency, µM (titrated, usually from 38.3 µM), without a hit: top-dose activity change, negative = inhibition, usual class: inhibitors; 410,000 tested, 1.6% active; AID 624417; further: on the % scale 0 is the no-effect control and ±100 the full control effect; nearly all actives have a fitted effect of over 55% in size
Target sequence (P43220 whole entry, looked up): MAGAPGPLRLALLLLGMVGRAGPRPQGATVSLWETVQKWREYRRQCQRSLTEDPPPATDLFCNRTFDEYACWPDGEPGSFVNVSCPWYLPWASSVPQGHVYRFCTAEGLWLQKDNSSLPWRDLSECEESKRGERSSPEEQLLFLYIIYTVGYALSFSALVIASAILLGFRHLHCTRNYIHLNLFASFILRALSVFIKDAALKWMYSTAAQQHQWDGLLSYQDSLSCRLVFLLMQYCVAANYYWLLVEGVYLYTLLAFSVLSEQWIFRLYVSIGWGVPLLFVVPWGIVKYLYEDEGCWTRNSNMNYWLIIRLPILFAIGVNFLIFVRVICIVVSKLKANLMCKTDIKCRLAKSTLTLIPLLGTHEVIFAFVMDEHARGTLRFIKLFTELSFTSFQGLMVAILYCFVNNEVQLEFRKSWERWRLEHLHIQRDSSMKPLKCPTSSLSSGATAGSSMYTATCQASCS
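Using stably transfected HEK293 (constitutively active GLP-1R, cAMP-luciferase reporter), compounds were incubated 24 hr and luciferase measured by luminescence.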
ALOX12 inh = blocks human arachidonate 12S-lipoxygenase; AID 1671190; Potency, µM (highest dose often 108 µM), inactives show at the top dose activity change, negative = inhibition, actives largely listed as inhibitors; 580,000 tested, 1.1% active; P18054; purified 12hLO, xylenol orange hydroperoxide absorbance; further: on the % scale 0 is the no-effect control and ±100 the full control effect
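Hydroperoxide product was detected by ferrous iron/xylenol orange as the 573 to 405 nm absorbance ratio. Arachidonic acid at 40 uM (final) was turned over for 30 min at room temperature by 150 nM human 12hLO, pH 7.0 Hepes buffer, after 15 min compound preincubation.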
GLP-1R agonist = GLP-1 receptor (human) agonism | HEK293 GLP-1R CRE-luciferase, luminescence, 4-6 h; cells express a hypersensitive GLP-1R form | Potency, µM (titrated, usually from 45.6 µM), inactives show at the top dose activation, usual class: activators | 380,000 tested, 0.007% active | P43220; further: % of control where 0% means no effect
Starred values were filed as active, the others as inactive; i = inactive; ? = inconclusive; / = no result given; [ ] = another dose, or the depositor's remark. In the library only some 2.3% were active in any assay of this set; here they are far more common. The call rests on the fitted dose curve; in most records, active means well fitted curve in the direction sought with a large enough effect; inconclusive means small, poorly fitted or top-dose-only effect, or another doubt; inactive means no such curve, though single readings can be large; an effect the other way counts as inactive or inconclusive. Potency means the concentration at half of the fitted maximal effect.

SMILES | GRP78 ERSR act | GLS inh | PTHR1 ag | GLP-1R inv ag | ALOX12 inh | GLP-1R agonist
Cc1ccc(S(=O)(=O)NC(=O)Nc2cc(C)ccc2F)cc1 | -4% | 4% | 3%[57.5 µM] | -9% | 0% | 7%
COC(=O)C(C)Oc1cc(OC(C)C(=O)OC)c2c(-c3ccccc3)cc(=O)oc2c1 (configuration not stated) | 32µM* | -7% | i | 41% | 29% | 25%
Cc1nnc(NC(=O)c2ccc(N3CCCC3=O)cc2)s1 | -1% | -5% | i | 8% | -16% | 7%
O=C(NCc1ccccc1)c1cccc(COc2ccc(Cl)cc2)c1 | -12% | 3% | -84%[57.5 µM] | ? | 0% | -2%
O=C(N/N=C/c1ccc(-c2ccc(Cl)c(C(=O)O)c2)o1)c1cc2c(ccc3ccccc32)o1 | -2% | ? | -10% | 1% | 40µM* | 0%
Cn1c(SCc2nc3ccccc3o2)nnc1-c1ccc(Cl)cc1 | / | / | / | / | -2% | /
Cc1ccc(CSCCC(=O)NCCC2=CCCCC2)cc1 | 0% | -10% | -32% | ? | -19% | -2%
COc1ccc(NS(=O)(=O)c2cc([N+](=O)[O-])ccc2N/N=C\c2c(C)[nH]c3ccccc23)cc1 | -3% | 11% | i | -13% | 9% | -8%
CC(C)(C)c1ccc(OCCCNC2CCCC2)cc1 | -6% | 8% | i | 10µM* | ? | 8%
S=C1NC[C@H](CC2CCCCC2)N1CCc1cccc2ccccc12 | -1% | 1% | i | 7.9µM* | 25µM* | -4%
CCOC(=O)c1cccc(N2C(=O)C3C4C=CC(CC4)C3C2=O)c1 (configuration not stated) | 1% | 7% | -9% | 3.2µM* | / | 4%
O=C(CCNS(=O)(=O)c1ccc(OC(F)(F)F)cc1)Nc1cccc(S(=O)(=O)N2CCCC2)c1 | -3% | 1% | -26% | 10µM* | 0% | -3%
CC(=O)OCC1(C)CN(c2ccccc2)N(C(C)=O)C1=O (configuration not stated) | 4% | 13% | -3% | ? | -15% | 5%
CNc1ccc(Br)cc(C(=O)/C=C/c2cc(OC)ccc2OC)c1=O | ? | -2% | -77%[57.5 µM] | ? | ? | -8%
Nc1ncnc2c1ncn2[C@@H]1O[C@H](COP(=O)(O)OP(=O)(O)CP(=O)(O)O)[C@@H](O)[C@H]1O | 8% | / | / | / | 16µM* | /
CCN(CC)C(=O)C1=C(C)N(Cc2ccc(F)cc2)C(=O)C(CC(=O)NC(c2ccccc2)c2ccccc2)C1 (configuration not stated) | 4% | -1% | i | 11µM* | ? | 4%
O=C(O)COc1ccccc1/C=N/Nc1ccc(S(=O)(=O)Nc2ccc(Cl)cc2)cc1[N+](=O)[O-] | -3% | ? | -42% | -1% | 32µM* | -3%
COc1cc(-c2nc3ccc(C)cn3c2NCc2ccccc2)ccc1-c1cccc(Cl)c1 | -2% | 11% | i | 8.9µM* | ? | 5%
O=C(NC1CCCC1)C(c1ccco1)N(C(=O)c1ccco1)c1ccccc1 (configuration not stated) | -1% | 3% | -20% | 2% | -13% | 9%
NC(=O)c1ccc(Nc2nnc(-c3ccc(O)cc3)c3ccccc23)cc1 | -1% | 171% | -9% | 0%[7.66 µM] | 0% | 2%
O=S(=O)(c1ccccc1)N1CCN(CCOc2ccc(F)cc2)CC1 | -2% | -4% | -31% | 1% | -26% | 6%
CCOc1ccccc1NC(=O)COC(=O)c1sc2cc(F)ccc2c1Cl | / | / | / | / | -2% | /
COc1cccc(NC(=S)NCc2ccc3c(c2)cc(C)n3C)c1 | -5% | -4% | -11% | ? | ? | -1%
CN(CC(=O)Nc1ccc(Cl)cc1)c1ccc(S(=O)(=O)N2CCCCC2)cc1[N+](=O)[O-] | -6% | 3% | -17% | 10µM* | -22% | -1%
Cc1nc2ccc(Cl)cc2cc1C(=O)Nc1ccncc1 | / | / | / | / | -8% | /
SMILES | GRP78 ERSR act | GLS inh | PTHR1 ag | GLP-1R inv ag | ALOX12 inh | GLP-1R agonist
CC(C)(C)c1ccc(C2=NC(C)(C)N(CC(=O)Nc3ccc(F)c(F)c3)C2=O)cc1 | / | 9% | -15% | 11µM* | -22% | /
Cc1ccc2sc(N(CCCN(C)C)C(=O)c3ccc(S(=O)(=O)N4CCCCCC4)cc3)nc2c1C | -5% | 4% | -15% | ? | ? | 11%
N#Cc1c(N2CCN(C(=O)C(=O)NCCO)CC2)nc(-c2ccccc2)c2c1CCCC2 | / | / | / | / | 11% | /
Cn1nc(C(=O)Nc2ccc(Br)cc2F)c2ccccc2c1=O | / | / | / | / | 28% | /
C#CCN(C[C@@H]1[C@@H](OC(=O)NCC2CCCCC2)[C@@H](OC(=O)NCC2CCCCC2)Cn2c(=O)ccc(=O)n21)S(=O)(=O)c1ccc(C)cc1 | -13% | -2% | -85% | 2.5µM* | ? | -14%
Cc1cccc(C(=O)N(Cc2cccs2)C2CC2)c1 | / | / | / | / | -8% | /
Cc1nc(Nc2nc3ccccc3o2)ncc1C(=O)Nc1ccccc1C(F)(F)F | / | / | / | / | 51% | /
COc1ccc2oc(=O)c(-c3ccc(OCC(=O)N4CCN(C(C)=O)CC4)cc3)cc2c1 | / | / | / | / | 29% | /
CCn1c(SCC(=O)Nc2nc(-c3ccccc3)cs2)nnc1-c1ccccc1 | 0% | 13% | -91% | 10µM* | 1% | -2%
CCCc1n[nH]c2c1/C(=N\OCC)CC(C)(C)C2 | -2% | 0% | ? | ? | 40µM* | 1%
CCN1C(=O)[C@@H]2[C@@H](c3ccc(-c4ccc5c(c4)OCO5)c(OC)c3)N3CCC[C@@]3(C(=O)OC)[C@@H]2C1=O | -4% | -1% | i | -3% | 11µM* | 11%
N#Cc1c(NC(=O)/C=C/c2ccco2)sc2c1CCCC2 | 1% | 0% | i | -34% | 35µM* | 3%
CCCc1cc(=O)oc2cc(C)c(CN3CCCC3)c(O)c12 | 0% | 10µM* | i | 22% | ? | -10%
Cc1cccc(C(=O)NC(NCCc2ccccc2)C(Cl)(Cl)Cl)c1 (configuration not stated) | -7% | 2% | i | 4.5µM* | 0% | 5%
C/C(=N\Nc1ccc(Cl)c(C(=O)O)c1)c1cc2ccccc2o1 | 16% | 10µM* | i | 51% | 0% | -1%
CCCC(=NCCc1c(C)[nH]c2ccccc12)C1=C(O)CC(c2ccccc2)CC1=O (configuration not stated) | -4% | -1% | i | 2.5µM* | ? | 6%
CCOc1ccccc1NC(=O)C(Cc1ccccc1)NS(=O)(=O)c1ccc(Br)s1 (configuration not stated) | -3% | -11% | -49% | 11µM* | -15% | -13%
Cc1cc(C)c2oc(=O)cc(-c3oc4ccccc4c3N)c2c1 | / | / | / | / | -14% | /
Cc1cc(N2CCCCC2)nc2ccc(NC(=O)c3cccc(F)c3)cc12 | -4% | 2% | -93% | 11µM* | -17% | /
O=S(=O)(c1c(F)cccc1F)N1CCN(Cc2c(O)ccc3ccccc23)CC1 | 0% | 2% | -12% | ? | 13µM* | -3%
